# Assay results as given in PubChem BioAssay AID435005 (Broad Institute, 2010).
# About 2,400 (0.8%) of roughly 300,000 compounds were called active.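 The calls were made as follows: active = Every replicate reaches about 75%, or at least half do and their mean reaches it too (limit read from the data); inconclusive = At least half of replicates reach the limit but their mean does not; inactive = Under half of replicates reach the limit.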 Shown is part of a subset that was picked to be rich in actives.
# Experiment: INS-1E beta cell survival under cytokines – luminescence, primary screen (AID 435005);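 also: 0% = cytokine-treated negative control wells and 100% = positive control rescue; higher means more ATP so stronger rescue from cytokine killing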
# Conditions: INS-1E cytokine-induced death, ATP luminescence, 48 h; active compounds read high; concentration not given here
row,SMILES,protection from apoptosis
1,CCC(=O)c1ccc(OCC(=O)N2CCN(CC(=O)Nc3ccc(C)cc3)CC2)cc1,4.28% (inactive)
2,C[C@]12CCC3C(CC[C@H]4C[C@@H](O)CC[C@]34C)C1CC[C@@H]2O (stereo not given in full),1.25% (inactive)
3,C[C@]12CC[C@H](O)CC1=C([N+](=O)[O-])CC1C2CC[C@@]2(C)C1CC[C@@H]2O (stereo not given in full),-1.49% (inactive)
4,CCCCCCCCCCCCn1ccc(=N)cc1,117% (active)
5,COC(=O)C1=C(c2ccc(F)cc2OCc2ccccc2)C[C@@H]2CC[C@H]1N2C(=O)NCc1ccc(OC)c(OC)c1,-1.83% (inactive)
6,O=C1C2(Cl)C3(Cl)C4(Cl)C(Cl)(Cl)C5(Cl)C3(Cl)C1(Cl)C5(Cl)C24Cl (stereo not given),-14.2% (inactive)
7,COC(=O)C1=C(c2ccccc2OCc2ccccc2)C[C@@H]2CC[C@H]1N2C(=O)NCc1ccc(OC)cc1,-9.52% (inactive)
8,CCOc1cccc(=NC2CCCCC2)c2c(C)[nH]c(C)c12,115% (active)
9,C[C@]12CCC3C(CC[C@H]4C[C@@H](O)CC[C@]34C)C1C[C@@H](O)[C@H]2O (stereo not given in full),0.154% (inactive)
10,Clc1cccc(Cl)c1Cl,5.51% (inactive)
